# Test results as given in PubChem BioAssay (EPA / NIEHS).
# Calls of active or inactive are those of the source. The calls were made as follows: active = hit-call score of the fitted dose curve at least 0.9, where 1 is the maximum; inactive = score below 0.9.
# Read-out: Collagen III, COL3A1 (gene 1281)
# Experiment: BSK_hDFCGF_CollagenIII: BioMAP Diversity Plus: hDFCGF Assay for Collagen III Biomarker Activity (AID 2283056)
# Conditions: primary human foreskin fibroblasts; actives raise or lower the signal
# Method: BSK_hDFCGF is a cell-based, multiplexed-readout assay that uses foreskin fibroblast, a human skin primary cell, with measurements taken at 24 hours after chemical dosing in a 96-well plate.BSK_hDFCGF_CollagenIII is an assay component measured in the BSK_hDFCGF assay. It measures Collagen antibody related to regulation of gene expression using ELISA technology.Data from the assay component BSK_hDFCGF_CollagenIII was analyzed into 1 assay endpoint. This assay endpoint, BSK_hDFCGF_CollagenIII, was analyzed with bidirectional fitting relative to DMSO as the negative control and baseline of activity. Using a type of binding reporter, gain or loss-of-signal activity can be used to understand changes in the signaling as they relate to the gene COL3A1. Furthermore, this assay endpoint can be referred to as a primary readout, because this assay has produced multiple assay endpoints where this one serves a signaling function. To generalize the intended target to other relatable targets, this assay endpoint is annotated to the cell adhesion molecules intended target family, where the subfamily is collagen.
# The levels of cell surface (or secreted, indicated by the prefix "s") biomarker endpoints were measured by ELISA. Overt cytotoxicity to cells in confluent adherent cultures (all systems other than the BT system) was assessed by measuring total protein levels using sulforhodamine B (SRB) staining in parallel cultures at the time of biomarker measurements, indicated as SRB endpoints. For proliferation assays for adherent cell types, individual cell types are cultured at sub-confluence and relative cell numbers quantified by SRB staining at time points optimized for each system (48 h: 3C and CASM3C systems; 72 h: BT and HDF3CGF systems; 96 h: SAg system). SRB was performed by staining cells with 0.1% SRB after fixation with 10% TCA and reading wells at 560 nm.Viability and proliferation of PBMC (T cells) was quantified by Alamar Blue reduction for the SAg and BT systems. For PBMC viability (referred to as PBMC Cytotoxicity within the assay endpoint names), cells were plated (75,000/well in a 96-well plate) and then chemical samples added for 1 h before addition of activators, SEB and TSST-1 (20 ng/mL final concentration each). Cells were incubated for 90 h. Then, Alamar Blue (20 uL/well) (Invitrogen, Cat DAL1100) was added for 6 h, and the plates were read with a fluorescence microplate reader at 546/580 nm (excitation/emission). For PBMC proliferation, cells were plated and activated as above but incubated for only 16 h prior to addition of Alamar Blue. Plates were read after 6 h.
Structure (SMILES),outcome,AC50
O=C(O)c1[nH]n(-c2ccc(S(=O)(=O)O)cc2)c(=O)c1N=Nc1ccc(S(=O)(=O)O)cc1,inactive,–
CCCC(=O)O,inactive,–
Cc1occc(=O)c1O,inactive,–
CC(C)c1cccc(C(C)C)c1NC(=O)NS(=O)(=O)c1cc(C(C)(C)O)co1,inactive,–
C/C=C/c1ccc(OC)cc1,inactive,–
CC(=O)S[C@H](C(=O)N[C@H]1Cc2ccccc2[C@H]2CCC[C@@H](C(=O)O)N2C1=O)C(C)C,inactive,–
Cc1ccc(-c2cc(C(F)(F)F)nn2-c2ccc(S(N)(=O)=O)cc2)cc1,inactive,–
C=CCc1ccc(OC)c(OC)c1,inactive,–
Cc1cc(SC2=C(O)C[C@@](CCc3ccc(N)cc3)(C(C)C)OC2=O)c(C(C)(C)C)cc1CO,inactive,–
Cc1ccc(C(C)(C)C)c(O)c1,inactive,–
O=C1CCCCC1,inactive,–
C#CC(O)C(CC)CCCC (stereo not given),inactive,–
NCCOCCOCCN,inactive,–
NC(=Nc1ccccc1)Nc1ccccc1,inactive,–
CCCCOC(=O)CCCCC(=O)OCCCC,inactive,–
O=C(O)c1cccnc1,inactive,–
CCCCC(CC)COP(=O)(OCC(CC)CCCC)OCC(CC)CCCC (stereo not given),inactive,–
CCN(CC)CCOc1ccc(C(=C(Cl)c2ccccc2)c2ccccc2)cc1,–,12.1 µM (active)
CC(=O)[C@@]1(O)CC[C@H]2[C@@H]3CCC4=CC(=O)CC[C@]4(C)[C@H]3CC[C@@]21C,inactive,–
CCCCC(CC)COC(=O)CCCCCCCC(=O)OCC(CC)CCCC (stereo not given),inactive,–

Structure (SMILES),outcome,AC50
COc1ccc(C(=O)Nc2nc3ccccc3c(NCc3ccccc3)c2C#N)cc1,–,2.8 µM (active)
CO[C@@H]1COCC[C@@H]1N[C@@H]1CC[C@@](C(=O)N2CCc3ncc(C(F)(F)F)cc3C2)(C(C)C)C1,inactive,–
CCCCCCCC(=O)OC,inactive,–
COC(=O)CCCC(=O)OC,inactive,–
CSc1ccc(Oc2ccc(S(N)(=O)=O)cc2CN(C)C)cc1C,inactive,–
COC(=O)CCC(=O)OC,inactive,–
O=NO,inactive,–
CCc1nc(N)nc(N)c1-c1ccc(Cl)cc1,inactive,–
OCC(O)CO,inactive,–
Oc1ccccc1O,–,10.2 µM (active)
CC(C)OC(=O)C(C)(C)Oc1ccc(C(=O)c2ccc(Cl)cc2)cc1,–,8.9 µM (active)
CC(N)=O,inactive,–
NC=O,inactive,–
Cc1c(C)c2c(c(C)c1O)CCC(C)(COc1ccc(CC3SC(=O)NC3=O)cc1)O2 (stereo not given),–,12 µM (active)
S=c1[nH]c2ccccc2s1,–,6.58 µM (active)
CCCCc1nc2cccnc2n1Cc1ccc(-c2ccccc2-c2nnn[nH]2)cc1,inactive,–
CC(C)(O)c1ccc(CNC(=O)c2cccnc2Oc2ccc(F)cc2)cc1,inactive,–
NC1CCCCC1,inactive,–
CCCCCCC(CCCCCCCCCCC(=O)OCC(COC(C)=O)OC(C)=O)OC(C)=O (stereo not given),–,2.73 µM (active)
N[C@@H](Cc1c[nH]c2ccccc12)C(=O)O,inactive,–
